# Assay results as given in PubChem BioAssay (NCI).
# Several values for one entry are separate records, joined by “and”; a condition that tells them apart may be missing. Equal entries are not always repeated. The panel holds about 83,000 compounds, 20% with a hit somewhere; the sample as a whole holds those more often.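 Step 1: grow cells in 96-well plates. Step 2: add test compound at a single concentration. Step 3: incubate 48 h. Step 4: record percent growth.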 Activity calls are given as the source filed them. Rule for the calls: active = growth percent below 10; inactive = the rest.
# Key:
# Assay in all cases: NCI-60 one-dose screen, 48 h (100 = growth as untreated, 0 = no growth, -100 = all killed)
# HCT-15 colon = tested on: HCT-15 colon
# HT29 colon = tested on: HT29 colon
# SNB-75 CNS = tested on: SNB-75 CNS
# SNB-19 CNS = tested on: SNB-19 CNS
# U251 CNS = tested on: U251 CNS
# PC-3 prostate = tested on: PC-3 prostate
# SK-MEL-5 melanoma = tested on: SK-MEL-5 melanoma
# UACC-62 melanoma = tested on: UACC-62 melanoma
# LOX IMVI melanoma = tested on: LOX IMVI melanoma
# SK-MEL-28 melanoma = tested on: SK-MEL-28 melanoma
# SK-MEL-2 melanoma = tested on: SK-MEL-2 melanoma
# EKVX NSCLC = tested on: EKVX NSCLC
# SN12C renal = tested on: SN12C renal
# UO-31 renal = tested on: UO-31 renal
# TK-10 renal = tested on: TK-10 renal
# ACHN renal = details: 10 µM unless noted
# A498 renal = tested on: A498 renal
# CCRF-CEM leukemia = tested on: CCRF-CEM leukemia
# MOLT-4 leukemia = tested on: MOLT-4 leukemia
# CAKI-1 renal = details: 10 µM unless noted
smiles,measurement,setting,value
CCN(Cc1ccccc1)c1ccc(/C=C2\COc3ccccc3C2=O)cc1,growth,HCT-15 colon; 10 µM,94% (inactive)
same,growth,HCT-15 colon; 100 µM,23.6% (inactive)
same,growth,HT29 colon; 10 µM,99.7% (inactive)
same,growth,HT29 colon; 100 µM,5.56% (active)
same,growth,SNB-75 CNS; 10 µM,93.2% (inactive)
same,growth,SNB-75 CNS; 100 µM,57.6% (inactive)
same,growth,SNB-19 CNS; 10 µM,98.9% (inactive)
same,growth,SNB-19 CNS; 100 µM,50.4% (inactive)
same,growth,U251 CNS; 10 µM,96% (inactive)
same,growth,U251 CNS; 100 µM,19.1% (inactive)
same,growth,PC-3 prostate; 10 µM,87.1% (inactive)
same,growth,PC-3 prostate; 100 µM,26.5% (inactive)
same,growth,SK-MEL-5 melanoma; 10 µM,102% (inactive)
same,growth,SK-MEL-5 melanoma; 100 µM,6.96% (active)
same,growth,UACC-62 melanoma; 10 µM,87% (inactive)
same,growth,UACC-62 melanoma; 100 µM,31% (inactive)
same,growth,LOX IMVI melanoma; 10 µM,96.3% (inactive)
same,growth,LOX IMVI melanoma; 100 µM,37.5% (inactive)
same,growth,SK-MEL-28 melanoma; 10 µM,99.9% (inactive)
same,growth,SK-MEL-28 melanoma; 100 µM,53.1% (inactive)
same,growth,SK-MEL-2 melanoma; 10 µM,102% (inactive)
same,growth,SK-MEL-2 melanoma; 100 µM,21.8% (inactive)
same,growth,EKVX NSCLC; 10 µM,102% (inactive)
same,growth,EKVX NSCLC; 100 µM,36.9% (inactive)
same,growth,SN12C renal; 10 µM,94.5% (inactive)
same,growth,SN12C renal; 100 µM,53.2% (inactive)
same,growth,UO-31 renal; 10 µM,83.8% (inactive)
same,growth,UO-31 renal; 100 µM,18.6% (inactive)
same,growth,TK-10 renal; 10 µM,119% (inactive)
same,growth,TK-10 renal; 100 µM,53.3% (inactive)
same,growth,ACHN renal,101% (inactive)
same,growth,A498 renal; 10 µM,91.3% (inactive)
same,growth,A498 renal; 100 µM,40.2% (inactive)
same,growth,CCRF-CEM leukemia; 10 µM,104% (inactive)
same,growth,CCRF-CEM leukemia; 100 µM,15% (inactive)
same,growth,MOLT-4 leukemia; 10 µM,78.6% (inactive)
same,growth,MOLT-4 leukemia; 100 µM,10.5% (inactive)
Clc1ccc2c(NCCN3CCN(c4ccnc(N5CCCC5)n4)CC3)ccnc2c1,growth,HCT-15 colon; 10 µM unless noted,0.29% (active)
same,growth,HT29 colon; 10 µM unless noted,6.82% (active)
same,growth,SNB-75 CNS; 10 µM unless noted,90.7% (inactive)
same,growth,SNB-19 CNS; 10 µM unless noted,53.7% (inactive)
same,growth,U251 CNS; 10 µM unless noted,6.81% (active)
same,growth,PC-3 prostate; 10 µM unless noted,58.6% (inactive)
same,growth,SK-MEL-5 melanoma; 10 µM unless noted,-16.8% (active)
same,growth,UACC-62 melanoma; 10 µM unless noted,-29.5% (active)
same,growth,LOX IMVI melanoma; 10 µM unless noted,-70.1% (active)
same,growth,SK-MEL-28 melanoma; 10 µM unless noted,-17.6% (active)
same,growth,SK-MEL-2 melanoma; 10 µM unless noted,92.4% (inactive)
same,growth,EKVX NSCLC; 10 µM unless noted,63% (inactive)
same,growth,SN12C renal; 10 µM unless noted,57.2% (inactive)
same,growth,UO-31 renal; 10 µM unless noted,25.8% (inactive)
same,growth,TK-10 renal; 10 µM unless noted,52.5% (inactive)
same,growth,ACHN renal,55.6% (inactive)
same,growth,CAKI-1 renal,27.7% (inactive)
same,growth,A498 renal; 10 µM unless noted,51.5% (inactive)
same,growth,CCRF-CEM leukemia; 10 µM unless noted,51.1% (inactive)
same,growth,MOLT-4 leukemia; 10 µM unless noted,47.2% (inactive)
COc1cc2cc(NCc3ccncc3)nc(C)c2cc1OC,growth,HCT-15 colon; 10 µM unless noted,82.9% (inactive)
same,growth,HT29 colon; 10 µM unless noted,91.6% (inactive)
same,growth,SNB-75 CNS; 10 µM unless noted,97% (inactive)
same,growth,SNB-19 CNS; 10 µM unless noted,93.8% (inactive)
same,growth,U251 CNS; 10 µM unless noted,78.5% (inactive)
same,growth,PC-3 prostate; 10 µM unless noted,77.8% (inactive)
same,growth,SK-MEL-5 melanoma; 10 µM unless noted,95.2% (inactive)
same,growth,UACC-62 melanoma; 10 µM unless noted,97.8% (inactive)
same,growth,LOX IMVI melanoma; 10 µM unless noted,88% (inactive)
same,growth,SK-MEL-28 melanoma; 10 µM unless noted,99.2% (inactive)
same,growth,SK-MEL-2 melanoma; 10 µM unless noted,100% (inactive)
same,growth,EKVX NSCLC; 10 µM unless noted,96.3% (inactive)
same,growth,SN12C renal; 10 µM unless noted,97.1% (inactive)
same,growth,UO-31 renal; 10 µM unless noted,89.8% (inactive)
same,growth,TK-10 renal; 10 µM unless noted,83.5% (inactive)
same,growth,ACHN renal,101% (inactive)
same,growth,CAKI-1 renal,82.3% (inactive)
same,growth,A498 renal; 10 µM unless noted,72.4% (inactive)
same,growth,CCRF-CEM leukemia; 10 µM unless noted,112% (inactive)
same,growth,MOLT-4 leukemia; 10 µM unless noted,109% (inactive)
CCOc1ccc(N2C(N)=NC(N)=NC2(C)C)cc1,growth,HCT-15 colon; 10 µM unless noted,99.9% (inactive)
same,growth,HT29 colon; 10 µM unless noted,2.75% (active) and 87.4% (inactive)
same,growth,SNB-75 CNS; 10 µM unless noted,-3.85% (active) and 82.7% (inactive)
same,growth,SNB-19 CNS; 10 µM unless noted,40.3% (inactive) and 98.2% (inactive)
same,growth,U251 CNS; 10 µM unless noted,20% (inactive) and 68.6% (inactive)
same,growth,PC-3 prostate; 10 µM unless noted,16% (inactive) and 39.3% (inactive)
same,growth,SK-MEL-5 melanoma; 10 µM unless noted,4.48% (active) and 102% (inactive)
same,growth,UACC-62 melanoma; 10 µM unless noted,41.4% (inactive) and 95.4% (inactive)
same,growth,LOX IMVI melanoma; 10 µM unless noted,36.7% (inactive) and 90.1% (inactive)
same,growth,SK-MEL-28 melanoma; 10 µM unless noted,31.2% (inactive) and 113% (inactive)
same,growth,SK-MEL-2 melanoma; 10 µM unless noted,-0.847% (active) and 107% (inactive)
same,growth,EKVX NSCLC; 10 µM unless noted,93.9% (inactive)
same,growth,SN12C renal; 10 µM unless noted,32.2% (inactive) and 96.9% (inactive)
same,growth,UO-31 renal; 10 µM unless noted,42% (inactive) and 96.6% (inactive)
same,growth,TK-10 renal; 10 µM unless noted,40.9% (inactive)
same,growth,ACHN renal,44.6% (inactive) and 102% (inactive)
same,growth,CAKI-1 renal,13.3% (inactive) and 98.4% (inactive)
same,growth,A498 renal; 10 µM unless noted,-5.18% (active) and 72.7% (inactive)
same,growth,CCRF-CEM leukemia; 10 µM unless noted,9.4% (active) and 79.8% (inactive)
same,growth,MOLT-4 leukemia; 10 µM unless noted,39.2% (inactive) and 81.5% (inactive)
Nc1nc(Nc2ccc(F)cc2)nn1C(=O)c1cc(Cl)ccc1Cl,growth,HCT-15 colon; 10 µM unless noted,69.1% (inactive)
same,growth,HT29 colon; 10 µM unless noted,70.8% (inactive)
same,growth,SNB-75 CNS; 10 µM unless noted,76.7% (inactive)
same,growth,SNB-19 CNS; 10 µM unless noted,65.8% (inactive)
same,growth,U251 CNS; 10 µM unless noted,76.1% (inactive)
same,growth,PC-3 prostate; 10 µM unless noted,75.6% (inactive)
same,growth,SK-MEL-5 melanoma; 10 µM unless noted,87% (inactive)
same,growth,UACC-62 melanoma; 10 µM unless noted,60.8% (inactive)
same,growth,LOX IMVI melanoma; 10 µM unless noted,48.4% (inactive)
same,growth,SK-MEL-28 melanoma; 10 µM unless noted,86% (inactive)
same,growth,SK-MEL-2 melanoma; 10 µM unless noted,97.3% (inactive)
same,growth,EKVX NSCLC; 10 µM unless noted,99.7% (inactive)
same,growth,SN12C renal; 10 µM unless noted,68% (inactive)
same,growth,UO-31 renal; 10 µM unless noted,64.7% (inactive)
same,growth,TK-10 renal; 10 µM unless noted,104% (inactive)
same,growth,ACHN renal,58.9% (inactive)
same,growth,CAKI-1 renal,51.6% (inactive)
same,growth,A498 renal; 10 µM unless noted,68.4% (inactive)
same,growth,CCRF-CEM leukemia; 10 µM unless noted,60.4% (inactive)
same,growth,MOLT-4 leukemia; 10 µM unless noted,75.4% (inactive)
Cc1ccc(/C=C2\COc3ccc(O)c(O)c3C2=O)cc1,growth,HCT-15 colon; 10 µM unless noted,-16.5% (active)
same,growth,HT29 colon; 10 µM unless noted,12.9% (inactive)
same,growth,SNB-75 CNS; 10 µM unless noted,13.5% (inactive)
same,growth,SNB-19 CNS; 10 µM unless noted,24.8% (inactive)
same,growth,U251 CNS; 10 µM unless noted,-3.38% (active)
same,growth,PC-3 prostate; 10 µM unless noted,-10.4% (active)
same,growth,SK-MEL-5 melanoma; 10 µM unless noted,1.84% (active)
same,growth,UACC-62 melanoma; 10 µM unless noted,-19.7% (active)
same,growth,LOX IMVI melanoma; 10 µM unless noted,-83.3% (active)
same,growth,SK-MEL-28 melanoma; 10 µM unless noted,35.6% (inactive)
same,growth,SK-MEL-2 melanoma; 10 µM unless noted,48.8% (inactive)
same,growth,EKVX NSCLC; 10 µM unless noted,28.2% (inactive)
same,growth,SN12C renal; 10 µM unless noted,-77.6% (active)
same,growth,UO-31 renal; 10 µM unless noted,-97.3% (active)
same,growth,TK-10 renal; 10 µM unless noted,8.12% (active)
same,growth,ACHN renal,-77.6% (active)
same,growth,CAKI-1 renal,-27.6% (active)
same,growth,A498 renal; 10 µM unless noted,6.45% (active)
same,growth,CCRF-CEM leukemia; 10 µM unless noted,3.17% (active)
same,growth,MOLT-4 leukemia; 10 µM unless noted,1.48% (active)
